# From PubChem BioAssay (Tox21)
# Values joined by “and” are separate entries in the source; they are usually repeats but may differ in a detail not shown here. Equal values may be shown once. Unmarked numbers belong to inactive results. Inconclusive results are not listed. Where a call stands in place of a potency, no number is given. Active and inactive are the calls of the source. Unless noted, calls follow the shape of the dose curve; as a rule, active = well fitted curve in the direction sought with a large enough effect in the repeat runs; inconclusive = weak or mixed curves; inactive = no such curve, though single readings can be large; an effect the other way counts as inactive or inconclusive.
# Key:
# [1] = biological target: Thyrotropin receptor (Homo sapiens) (UniProt P16473); test: qHTS assay to identify small molecule agonists of the thyroid stimulating hormone receptor (TSHR) signaling pathway (AID 1224843; calls by dose curve; also: nearly all actives have a fitted effect of over 45% in size; also: potency is read from the fitted curve at half-maximal effect)
# In short: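 TSHR-HEK293 cells in agonist mode, 30 min room-temperature step, then cAMP measured by competitive HTRF (cAMP-d2 with anti-cAMP cryptate) after 1 h at room temperature. Tested at 15 concentrations in triplicate.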
# [2] = qHTS assay to identify small molecule agonists of the hypoxia (HIF-1) signaling pathway - cell viability counter screen (AID 1224844; calls by dose curve; also: nearly all actives have a fitted effect of over 50% in size; also: potency is read from the fitted curve at half-maximal effect)
# In short: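 Tox21 10K compounds were added to HRE-bla ME-180 cells (0.5% dialyzed FBS) and incubated 17 hrs at 37C; ATP-based CellTiter-Glo luminescence then reported cell viability in the same wells.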
# [3] = qHTS assay to identify small molecule agonists of the hypoxia (HIF-1) signaling pathway (AID 1224846; active = well fitted activation curve with a large enough effect in the signal ratio in the repeat runs, not every such curve was filed as active; the % refers to the signal ratio)
# In short: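 Steps: seed ME-180 HRE-bla cells (2,000/well, 0.5% dialyzed FBS); incubate 5 hrs at 37C; pin-transfer compounds or DMSO; incubate 17 hrs; add LiveBLAzer B/G substrate CCF4-AM; measure reporter activation by FRET.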
# [4] = qHTS assay to identify small molecule agonists of H2AX - cell viability counter screen (AID 1224847; calls by dose curve; also: top concentration of the series differs between compounds; nearly all actives have a fitted effect of over 30% in size)
# In short: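 For this counter screen, overnight-attached CHO-K1 cells received test compounds (15 concentrations, 0.76% DMSO final); 3 hr later at 37C, CellTiter-Glo reagent was added and luminescence recorded after 30 min at room temperature.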
# [5] = qHTS RealTime-Glo MT Cell Viability Assay in HepG2 cells - 24 hour (AID 1224867); also: nearly all actives have a fitted effect of over 50% in size; also: potency is read from the fitted curve at half-maximal effect
# In short: (§1)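 Real-time, nonlytic viability: 600 HepG2 cells/well mixed with NanoLuc enzyme plus prosubstrate; 5 h settle, compound (DMSO) added by pintool; luminescence monitored over 40 h at 37 C.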
# [6] = qHTS RealTime-Glo MT Cell Viability Assay in HEK293 cells - 32 hour (AID 1224868); also: nearly all actives have a fitted effect of over 50% in size; also: potency is read from the fitted curve at half-maximal effect
# In short: (§2)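 Cells + reagent dispensed (600 cells/well, HEK293) → 5 h at 37 C/5% CO2 → 23 nL compound in DMSO pinned → 40 h at 37 C → luminescence read at 0, 8, 16, 24, 32, 40 h.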
# [7] = qHTS RealTime-Glo MT Cell Viability Assay in HepG2 cells - 40 hour (AID 1224870); also: nearly all actives have a fitted effect of over 50% in size
# In short: (§3)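 HepG2 cells (600/well) mixed with RealTime-Glo MT reagent, settled 5 h at 37 C/5% CO2 before compound addition. Nonlytic NanoLuc luminescence from viable-cell prosubstrate reduction read repeatedly during 40 h treatment at 37 C.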
# [8] = qHTS RealTime-Glo MT Cell Viability Assay in HEK293 cells - 16 hour (AID 1224872); also: nearly all actives have a fitted effect of over 50% in size; also: potency is read from the fitted curve at half-maximal effect
# In short: as §2
# [9] = qHTS RealTime-Glo MT Cell Viability Assay in HepG2 cells - 8 hour (AID 1224873); also: nearly all actives have a fitted effect of over 55% in size; also: potency is read from the fitted curve at half-maximal effect
# In short: as §3
# [10] = qHTS RealTime-Glo MT Cell Viability Assay in HEK293 cells - 40 hour (AID 1224874); details: RealTime-Glo luminescence; max response: stronger effect = lower value; also: nearly all actives have a fitted effect of over 50% in size; also: potency is read from the fitted curve at half-maximal effect
# In short: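 Nonlytic bioluminescent viability monitoring. HEK293 at 600 cells/well with reagent; 5 h settle; compound transfer by pintool; plates held at 37 C and read at set time points.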
# [11] = A CellTox Green Cytotoxicity Assay to monitor cytotoxicity in HEK293 cells - 24 hour (AID 1224875); also: nearly all actives have a fitted effect of over 45% in size; also: potency is read from the fitted curve at half-maximal effect
# In short: (§4)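 Cytotoxicity was tracked continuously in HEK293 cells by a DNA-binding dye excluded from viable cells. Compounds were transferred in DMSO 5 h after seeding; fluorescence was recorded at intervals up to 40 h.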
# [12] = A CellTox Green Cytotoxicity Assay to monitor cytotoxicity in HepG2 cells - 16 hour (AID 1224876); also: nearly all actives have a fitted effect of over 45% in size
# In short: (§5)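 Real-time, homogeneous cytotoxicity readout: dead-cell DNA staining by CellTox Green in HepG2 monolayers, fluorescence measured at timed intervals up to 40 h of continuous compound exposure.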
# [13] = A CellTox Green Cytotoxicity Assay to monitor cytotoxicity in HepG2 cells - 24 hour (AID 1224878); also: nearly all actives have a fitted effect of over 45% in size; also: potency is read from the fitted curve at half-maximal effect
# In short: as §5
# [14] = A CellTox Green Cytotoxicity Assay to monitor cytotoxicity in HepG2 cells - 40 hour (AID 1224879); also: nearly all actives have a fitted effect of over 40% in size; also: potency is read from the fitted curve at half-maximal effect
# In short: as §5
# [15] = qHTS assay to identify small molecule agonists of H2AX (AID 1224845; active = well fitted activation curve with a large enough effect in the signal ratio in the repeat runs, not every such curve was filed as active; the % refers to the signal ratio)
# In short: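 Wild-type CHO-K1 cells, plated overnight, exposed 3hr at 37C to 15 concentrations (0.76% DMSO final). Lysed, then HTRF anti-pH2AX (S139) cryptate and anti-H2AX-d2 antibodies, 24 hr room temperature; 665/620 nm emission read.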
# [16] = qHTS assay to identify small molecule antagonists of the estrogen related receptor (ERR) signaling pathway from Tox21 library (AID 1224848); also: nearly all actives have a fitted effect of over 50% in size; also: potency is read from the fitted curve at half-maximal effect
# In short: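 ERR reporter cell line (from NTP) seeded 2,000 cells/well, rested 6 h at 37 C/5% CO2, then pin-dosed with compounds in DMSO. After 18 h at 37 C, ONE-Glo added; luminescence read after 30 min at room temperature.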
# [17] = A CellTox Green Cytotoxicity Assay to monitor cytotoxicity in HEK293 cells - 0 hour (AID 1224869); also: nearly all actives have a fitted effect of over 50% in size
# In short: as §4
# [18] = A CellTox Green Cytotoxicity Assay to monitor cytotoxicity in HEK293 cells - 40 hour (AID 1224871); also: nearly all actives have a fitted effect of over 45% in size; also: potency is read from the fitted curve at half-maximal effect
# In short: as §4
# [19] = qHTS RealTime-Glo MT Cell Viability Assay in HepG2 cells - 32 hour (AID 1224877); also: nearly all actives have a fitted effect of over 55% in size
# In short: as §1
# [20] = qHTS assay to identify small molecule agonists of the estrogen related receptor (ERR) signaling pathway from Tox21 library (AID 1224849; calls by dose curve; also: nearly all actives have a fitted effect of over 15% in size); details: ERR reporter cell line, ONE-Glo luciferase, 18 h; at 92.4 µM (top of the series) unless noted
# In short: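 Agonist signal is luciferase luminescence from an ERR reporter cell line treated 18 h at 37 C with DMSO-dissolved compounds, read 30 min after ONE-Glo addition at room temperature.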
# Thyrotropin receptor (Homo sapiens), sequence (P16473 whole entry, looked up): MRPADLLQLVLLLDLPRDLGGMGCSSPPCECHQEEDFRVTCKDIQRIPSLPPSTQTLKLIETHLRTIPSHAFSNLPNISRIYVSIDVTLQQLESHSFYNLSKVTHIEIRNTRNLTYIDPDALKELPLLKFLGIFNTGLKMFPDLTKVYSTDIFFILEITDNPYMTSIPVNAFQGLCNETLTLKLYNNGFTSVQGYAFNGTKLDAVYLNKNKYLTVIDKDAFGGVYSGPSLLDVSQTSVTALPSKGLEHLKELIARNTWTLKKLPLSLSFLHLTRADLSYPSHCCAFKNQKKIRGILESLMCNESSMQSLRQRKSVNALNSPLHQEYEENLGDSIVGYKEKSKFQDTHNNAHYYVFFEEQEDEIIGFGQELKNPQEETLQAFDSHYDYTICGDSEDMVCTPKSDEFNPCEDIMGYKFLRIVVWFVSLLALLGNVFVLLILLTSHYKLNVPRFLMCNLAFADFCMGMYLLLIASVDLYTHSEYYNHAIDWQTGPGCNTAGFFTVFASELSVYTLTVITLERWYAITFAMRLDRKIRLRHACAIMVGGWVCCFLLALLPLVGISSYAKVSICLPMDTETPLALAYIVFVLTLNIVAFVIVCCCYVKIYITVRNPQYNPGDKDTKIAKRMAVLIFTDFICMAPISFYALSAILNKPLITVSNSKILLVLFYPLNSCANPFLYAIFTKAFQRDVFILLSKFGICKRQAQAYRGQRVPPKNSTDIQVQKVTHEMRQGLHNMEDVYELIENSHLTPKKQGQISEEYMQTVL
smiles,measurement,setting,value
Cc1cscn1,Potency,[1],inactive
same,Potency,[2],inactive
same,outcome,[3],inactive
same,Potency,[4],inactive
same,Potency,[5],inactive
same,Potency,[6],inactive
same,Potency,[7],inactive
same,Potency,[8],inactive
same,Potency,[9],inactive
same,max response,[10],11.3%
same,Potency,[11],inactive
same,Potency,[12],inactive
same,Potency,[13],inactive
same,Potency,[14],inactive
C(=C\c1ccccc1)/c1ccccc1,Potency,[1],inactive
same,Potency,[15],inactive
same,outcome,[3],inactive
same,Potency,[4],inactive
same,Potency,[16],inactive
same,Potency,[5],inactive
same,Potency,[6],inactive
same,Potency,[17],inactive
same,Potency,[7],inactive
same,Potency,[8],inactive
same,Potency,[9],inactive
same,Potency,[12],inactive
same,Potency,[13],inactive
same,Potency,[14],inactive
CCn1cc(C(=O)O)c(=O)c2cc(F)c(N3CCNCC3)cc21,Potency,[1],inactive
same,Potency,[2],inactive
same,Potency,[4],inactive
same,Potency,[5],inactive
same,Potency,[6],inactive
same,Potency,[17],inactive
same,Potency,[7],inactive
same,Potency,[18],inactive
same,Potency,[8],inactive
same,Potency,[9],inactive
same,Potency,[11],inactive
same,Potency,[12],inactive
same,Potency,[19],inactive
same,Potency,[13],inactive
same,Potency,[14],inactive
CN1C[C@H](C(=O)N[C@]2(C)O[C@@]3(O)[C@@H]4CCCN4C(=O)[C@H](Cc4ccccc4)N3C2=O)C[C@@H]2c3cccc4[nH]cc(c34)C[C@H]21,Potency,[1],inactive
same,Potency,[2],12 µM (active)
same,Potency,[16],29.8 µM (active)
same,"activity change, positive = activation",[20],-52.3% [at 42.5 µM]
same,Potency,[6],21.3 µM (active)
same,Potency,[17],inactive
same,Potency,[8],23.9 µM (active)
CNC(=O)c1cnn(-c2nc(N)c3ncn([C@@H]4O[C@H](CO)[C@@H](O)[C@H]4O)c3n2)c1,Potency,[1],inactive
same,Potency,[2],inactive
same,outcome,[3],inactive
same,Potency,[4],inactive
same,Potency,[6],inactive
same,Potency,[17],inactive
same,Potency,[7],inactive
same,Potency,[8],inactive
same,Potency,[9],inactive
same,max response,[10],4.42%
same,Potency,[11],inactive
same,Potency,[12],inactive
same,Potency,[19],inactive
same,Potency,[13],inactive
same,Potency,[14],inactive
C=CC(=O)OCC1CC2CC1C1CCC(COC(=O)C=C)C21 (stereo unspecified),Potency,[1],inactive
same,Potency,[2],inactive
same,Potency,[17],inactive
same,Potency,[18],49 µM (active)
same,Potency,[11],49 µM (active)
same,Potency,[12],inactive
same,Potency,[13],49 µM (active)
same,Potency,[14],38.9 µM (active)
N#CCCN(CCO)CCO,Potency,[1],inactive
same,Potency,[2],inactive
same,outcome,[3],inactive
same,Potency,[4],inactive
same,Potency,[5],inactive
same,Potency,[6],inactive
same,Potency,[17],inactive
same,Potency,[7],inactive
same,Potency,[18],inactive
same,Potency,[8],inactive
same,Potency,[9],inactive
same,Potency,[11],inactive
same,Potency,[12],inactive
same,Potency,[19],inactive
same,Potency,[13],inactive
same,Potency,[14],inactive
CN1C(=O)c2ccccc2C1=O,Potency,[1],inactive
same,Potency,[2],inactive
same,Potency,[4],inactive
same,Potency,[16],inactive
same,"activity change, positive = activation",[20],1.36%
same,Potency,[5],inactive
same,Potency,[17],inactive
same,Potency,[7],inactive
same,Potency,[8],inactive
same,Potency,[9],inactive
same,Potency,[11],inactive
same,Potency,[12],inactive
same,Potency,[19],inactive
same,Potency,[13],inactive
same,Potency,[14],inactive
O=[N+]([O-])c1ccc(Nc2ccc(Nc3ccccc3)c(S(=O)(=O)O)c2)c([N+](=O)[O-])c1,Potency,[1],inactive
same,Potency,[2],inactive
same,outcome,[3],inactive
same,Potency,[4],inactive
same,Potency,[5],inactive
same,Potency,[6],inactive
same,Potency,[17],inactive
same,Potency,[7],inactive
same,Potency,[18],inactive
same,Potency,[8],inactive
same,Potency,[9],inactive
same,max response,[10],5.22%
same,Potency,[11],inactive
same,Potency,[12],inactive
same,Potency,[19],inactive
same,Potency,[13],inactive
same,Potency,[14],inactive
CCCCCCCCOc1ccc(C(=O)O)cc1,Potency,[1],inactive
same,Potency,[2],inactive
same,Potency,[4],inactive
same,Potency,[5],inactive
same,Potency,[6],inactive
same,Potency,[7],inactive
same,Potency,[18],inactive
same,Potency,[8],inactive
same,Potency,[9],inactive
same,max response,[10],-8.38%
same,Potency,[11],inactive
same,Potency,[12],inactive
same,Potency,[19],inactive
same,Potency,[13],inactive
same,Potency,[14],inactive
C[C@@H]1CC(=O)NN=C1c1ccc(NN=C(C#N)C#N)cc1,Potency,[1],0.841 µM (active)
same,Potency,[2],inactive
same,Potency,[16],13.3 µM (active)
same,"activity change, positive = activation",[20],-30.7% [at 42.5 µM] and -38.2% [at 42.5 µM]
same,Potency,[17],inactive
same,Potency,[18],inactive
same,Potency,[9],inactive
same,Potency,[11],inactive
same,Potency,[12],inactive
same,Potency,[13],inactive
same,Potency,[14],15.1 µM (active) and 13.4 µM (active)
CCOc1ccc(Cc2nccc3cc(OCC)c(OCC)cc23)cc1OCC,Potency,[1],inactive
same,Potency,[2],inactive
same,outcome,[3],inactive
same,Potency,[5],12 µM (active)
same,Potency,[6],6.01 µM (active)
same,Potency,[18],inactive
same,Potency,[8],9.52 µM (active)
same,Potency,[9],12 µM (active)
same,Potency,[10],5.35 µM (active)
same,Potency,[11],inactive
same,Potency,[12],inactive
same,Potency,[13],inactive
same,Potency,[14],7.56 µM (active)
O=c1c(O)c(-c2ccc(O)cc2)oc2cc(O)cc(O)c12,Potency,[1],inactive
same,Potency,[2],inactive
same,Potency,[16],inactive
same,"activity change, positive = activation",[20],4.05% [at 42.5 µM]
same,Potency,[5],inactive
same,Potency,[6],inactive
same,Potency,[7],inactive
same,Potency,[18],inactive
same,Potency,[9],inactive
same,Potency,[11],inactive
same,Potency,[12],inactive
same,Potency,[19],inactive
same,Potency,[13],inactive
same,Potency,[14],inactive
CC1=Nc2ccc3ccccc3c2C1(C)C,Potency,[1],inactive
same,Potency,[2],inactive
same,outcome,[3],inactive
same,"activity change, positive = activation",[20],-35.4%
same,Potency,[5],inactive
same,Potency,[6],inactive
same,Potency,[17],inactive
same,Potency,[7],inactive
same,Potency,[18],inactive
same,Potency,[9],inactive
same,max response,[10],-26.2%
same,Potency,[11],inactive
NC(=O)c1ccncc1,Potency,[1],inactive
same,Potency,[2],inactive
same,Potency,[4],inactive
same,Potency,[16],inactive
same,"activity change, positive = activation",[20],6.51%
same,Potency,[5],inactive
same,Potency,[6],inactive
same,Potency,[7],inactive
same,Potency,[18],inactive
same,Potency,[8],inactive
same,Potency,[9],inactive
same,max response,[10],6.51%
same,Potency,[11],inactive
same,Potency,[12],inactive
same,Potency,[19],inactive
same,Potency,[13],inactive
same,Potency,[14],inactive
c1ccc(C[n+]2cccc3ccccc32)cc1,Potency,[1],inactive
same,Potency,[15],inactive
same,outcome,[3],inactive
same,Potency,[4],inactive
same,Potency,[16],48.6 µM (active)
same,"activity change, positive = activation",[20],-48.3%
same,Potency,[5],inactive
same,Potency,[6],inactive
same,Potency,[17],inactive
same,Potency,[7],inactive
same,Potency,[18],inactive
same,Potency,[8],inactive
same,Potency,[9],inactive
same,max response,[10],-28.8%
same,Potency,[11],inactive
same,Potency,[19],inactive
same,Potency,[13],inactive
same,Potency,[14],inactive
